# gsp antag – qHTS for Antagonists of gsp, the Etiologic Mutation Responsible for Fibrous Dysplasia/McCune-Albright Syndrome: qHTS; hit rate 0.4% among 340,000; Potency, µM (top dose mostly 76.9 µM), without a hit: top-dose activity change, negative = inhibition, hits mostly inhibitors; AID 624288, 2012; gsp-mutant cells, cAMP HTRF, 30 min; calls by dose curve; cell line not stated here;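 note: intracellular cAMP measured with PDE inhibitor Ro 20-1724 present during compound exposure; potency is the fitted concentration of half-maximal effect; % is set by controls: 0 for no effect and ±100 for the full control effect; nearly all actives have a fitted effect of over 65% in size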
#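 Cells in G418 medium, seeded 16-24 h, 37C; buffer exchange to DPBS + 1 mM CaCl2, 0.5 mM MgCl2, 0.05% BSA; cpds in DMSO + […] (300 uM stock), 30 min 37C; HTRF cAMP detection.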
# RXFP1 antag – qHTS Assay for Antagonists of the Relaxin Receptor RXFP1 | Relaxin receptor 1 (Homo sapiens), Q9HBX9 | HEK293-RXFP1, relaxin-stimulated cAMP HTRF, 30 min; stronger effect = lower value | activity change, negative = inhibition, % at 57.5 µM | hit rate 0.59% among 350,000 | AID 1259400, 2018;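 active = activity change of -60% or lower, but not beyond a set lower limit; inconclusive = change between -60% and -40%, or beyond the set limit; inactive = change above -40%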; note: % is set by controls: 0 for no effect and ±100 for the full control effect
# Target sequence (Q9HBX9 whole entry, looked up): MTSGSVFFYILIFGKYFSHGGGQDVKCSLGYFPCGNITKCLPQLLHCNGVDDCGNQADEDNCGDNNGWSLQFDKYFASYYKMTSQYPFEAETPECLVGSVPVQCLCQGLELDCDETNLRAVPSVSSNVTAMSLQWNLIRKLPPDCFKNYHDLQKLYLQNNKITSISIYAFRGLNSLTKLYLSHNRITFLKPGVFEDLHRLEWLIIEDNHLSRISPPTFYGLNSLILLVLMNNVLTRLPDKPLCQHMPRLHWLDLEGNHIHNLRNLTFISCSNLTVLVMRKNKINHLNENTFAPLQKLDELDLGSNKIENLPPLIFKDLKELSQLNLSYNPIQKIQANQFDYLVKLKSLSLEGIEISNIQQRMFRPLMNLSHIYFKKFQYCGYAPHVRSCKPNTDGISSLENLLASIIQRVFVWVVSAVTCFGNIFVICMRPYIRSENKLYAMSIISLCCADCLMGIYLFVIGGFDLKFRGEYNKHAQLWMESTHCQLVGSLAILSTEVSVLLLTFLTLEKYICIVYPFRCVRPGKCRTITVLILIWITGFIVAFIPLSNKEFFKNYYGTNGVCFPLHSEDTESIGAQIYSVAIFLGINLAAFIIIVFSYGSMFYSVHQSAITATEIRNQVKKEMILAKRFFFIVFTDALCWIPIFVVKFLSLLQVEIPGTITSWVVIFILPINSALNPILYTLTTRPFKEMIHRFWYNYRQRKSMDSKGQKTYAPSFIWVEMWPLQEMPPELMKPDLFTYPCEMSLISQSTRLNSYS
# RXFP1 ag – qHTS Assay for Agonists of the Relaxin Receptor RXFP1; Relaxin receptor 1 (Homo sapiens), Q9HBX9; HEK293T-RXFP1 cAMP TR-FRET, 30 min; response scale: percent of porcine relaxin response, buffer zero; Potency, µM (series often up to 57.5 µM), inactives show at the highest dose activation, usual class: activators; hit rate 0.3% among 370,000; active = well fitted activation curve with a large enough effect; inconclusive = small, poorly fitted or top-dose-only effect; note: potency is the fitted concentration of half-maximal effect; % is set by controls: 0 for no effect and ±100 for the full control effect; nearly all actives have a fitted effect of over 60% in size
#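 HEK293 cells stably expressing RXFP1, treated 30 min at 37C with compounds plus PDE4 inhibitor Ro 20174; cAMP measured by HTRF TR-FRET. Normalized to buffer and 29 nM porcine relaxin; EC50 by Hill fit.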
# Akt phos inh – HTS Assay for Inhibitors of Akt Phophorylation: Primary Screen | Neuro2A IGF-stimulated pAkt S473 HTRF, 20 min; stronger effect = lower value | hit rate 0.32% among 360,000 | activity change, % for hits at 50 µM; in the data active = activity change below about -80%; inconclusive = mostly about -51% to -80%; note: % is set by controls: 0 for no effect and ±100 for the full control effect
#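 Neuro2A cells in DMEM with 0.5% FBS, overnight at 37 deg C, given compound at single 50 µM final, then IGF (6 nM final) for 20 min at 37 deg C. Lysed; phospho-Akt Ser473 by HTRF after 24 h, 665/615 ratio.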
# gsp agonist – qHTS for Agonist of gsp, the Etiologic Mutation Responsible for Fibrous Dysplasia/McCune-Albright Syndrome: qHTS; gsp mutant cells, cAMP HTRF, 30 min; Potency, µM (series often up to 76.9 µM), inactives show at the highest dose activation (cAMP increase), actives largely listed as activators; hit rate 0.13% among 340,000; active = well fitted activation curve with a large enough effect; inconclusive = small, poorly fitted or top-dose-only effect, or another doubt; inactive = no such curve, though single readings can be large or run the other way; cell line not stated here;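 note: phosphodiesterase inhibitor Ro 20-1724 added with compounds to block cAMP breakdown; potency is the fitted concentration of half-maximal effect; nearly all actives have a fitted effect of over 60% in size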
#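 Cells stably selected in G418 were plated at 2000/well, grown 16-24 hr, then given compounds in DMSO with the PDE inhibitor […] (300 uM solution added) for 30 min at 37C; cAMP was read by HTRF.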
# Active calls of the source: *; i = inactive; ? = inconclusive; · = no result given; ! = not confirmed by another sample; [ ] = dose if it differs, or a comment. Sampled rows, rich in hits. Any-hit rate of the full collection: about 1.2%.
SMILES,gsp antag,RXFP1 antag,RXFP1 ag,Akt phos inh,gsp agonist
O=C(CCCn1c(=S)[nH]c2ccsc2c1=O)NCCc1ccccc1,-3%,-94*,7%,·,?
Cc1cc(=O)oc2c3c(ccc12)OCN(Cc1ccccc1Cl)C3,·,·,10%,·,·
N=C(N)SCc1cn(-c2ccccc2)nc1-c1ccc(Br)cc1,·,-79*,0%,i,0%[15.4 µM]
COCCNC(=O)CN(c1ccc(OC)c(OC)c1)S(=O)(=O)c1ccc(C)cc1,1%[15.4 µM],-1,2%,-129%*,2%
Cc1c(C(=O)N(C)c2cccc(C(F)(F)F)c2)sc2nc3n(c(=O)c12)CCCCC3,·,-22,17%,·,·
CN1C(=O)C(C)(C)c2cc(S(=O)(=O)N3CCN(c4ccc(F)cc4)CC3)ccc21,-13%,-60*,-4%,i,23%
CCc1ccc(OCCCSc2nc(-c3ccc(C(C)(C)C)cc3)nc3cc(=O)[nH]n23)cc1,·,-12,1%,·,·
COc1ccc(N(C)S(=O)(=O)c2cccc(C(=O)Nc3ccc(-n4cnnn4)cc3)c2)cc1,28µM*,-25,2%,i,18%
CC(C(=O)NC1CC1)c1ncc(C(F)(F)F)cc1Cl (centres undefined),20%,-18,0%,i,5%[15.4 µM]
COC(CNC(=O)c1ccc(Cn2c(=S)[nH]c3cc4c(cc3c2=O)OCO4)cc1)OC,-9%,-98*,4%,i,-9%
COC(=O)c1sc(-c2cccs2)cc1NC(=O)/C=C/C(=O)O,22µM*,?,15%,i,?
Cc1csc2nc(COC(=O)c3ccc(NC(=O)c4ccccc4Br)cc3)cc(=O)n12,·,-1,1%,·,·
C=CCOc1ccc(CNn2cn[nH]c2=S)cc1OCC,-4%,-9,1%,-82%*,11%
c1ccc(Nc2nc(Nc3ccccc3)nc(N3CCNCC3)n2)cc1,12%,-101*,1%,i,-25%
Cn1c(SCC(=O)Nc2ccc(NC(=O)c3cccc(F)c3)cc2)nnc1-c1ccncc1,8%,-12,3%,i,14%[15.4 µM]
COc1ccc(CCNC(=O)CN2C(=O)C3(OCCCO3)c3ccccc32)cc1OC,2%,-3,0%,-90%*,?
O=C(Nc1ccccc1)c1ccc(=O)n(Cc2ccc(F)c(F)c2)c1,-11%,-62*,-1%,i,-2%
COc1cc(OC)cc(C(=O)Nc2cccc(-c3cn4ccsc4n3)c2)c1,·,16,-1%,·,·
CCN1CCN(Cc2c(O)ccc3c(=O)c(Oc4ccccc4Cl)c(C(F)(F)F)oc23)CC1,·,·,32µM*,·,·
COc1ccc(OCCN2C(=O)c3ccccc3C2=O)c([N+](=O)[O-])c1,-7%,4,-3%,i,10µM*
O=C(O)c1ccccc1NS(=O)(=O)c1ccc(N/N=C/c2ccc(O)c(O)c2)c([N+](=O)[O-])c1,-10%,-23,·,i,-16%
COc1nc(Cl)cn(-c2ccc(C)cc2)c1=O,11%,-2,2%,i,-17%
COc1ccc(OC)c(NC(=O)c2nc(SCc3ccccc3F)ncc2Cl)c1,·,-2,3%,·,·
CCc1cc2c(CN3CCN(CCO)CC3)cc(=O)oc2cc1O,2%,-6,-3%,-106%*,26%
COc1ccccc1N1CCN(C(=O)c2cnn(-c3ccc(C)c(C)c3)c2C2CCN(C(=O)OC(C)(C)C)CC2)CC1,·,-4,2%,·,·
SMILES,gsp antag,RXFP1 antag,RXFP1 ag,Akt phos inh,gsp agonist
O=C(NCc1nnc2c(C(F)(F)F)cc(Cl)cn12)c1ccc(Br)o1,14%,20,?,i,13µM*
O=C(/C=C/c1ccccc1Cl)c1cccnc1,2%,-72*,2%,i,0%
COc1cc(C(=O)Nc2nc(-c3ccc(C)cc3)cs2)ccc1OCC(=O)N1CCOCC1,36%,-19,2%,i,-2%
O=C(CCNC(=O)Cn1cnc2ccccc2c1=O)NCC1COc2ccccc2O1 (centres undefined),18%,4,3%,-107%*,26%
CC(C)c1nc2sc3c(NCc4ccco4)ncnc3c2c2c1COC(C)(C)C2,24%,-4,?,-104%*,26%
COc1cc(/C=C2\CCC/C(=C\c3ccc(O)c(OC)c3)C2=O)ccc1O,?,-69*,0%,i,-26%
Cc1cc(Cl)ccc1NC(=O)c1cccc(NC(=O)N2CCSc3ncccc32)c1,·,-6,2%,·,·
Cc1ccc(OCC(=O)Nc2ccc3nc(Nc4cccc(Cl)c4)cc(C)c3c2)cc1,·,-11,14µM*,·,·
CCC(=O)N1CCc2cc(Br)cc(S(=O)(=O)CCC(=O)N(CC)Cc3ccccc3)c21,·,-9,-2%,·,·
Cc1cccc(NC(=O)CN2C(=O)CSc3ccc(S(=O)(=O)N4CCCC4)cc32)c1C,·,-8,?,·,·
Clc1ccccc1C(c1ccccc1)(c1ccccc1)n1ccnc1,?,-94*,1%,i,·
Cc1n[nH]c(C)c1N1C(=O)c2cccc3c(Br)ccc(c23)C1=O,7%,1,-1%,-113%*,11%
O=C1c2ccccc2NC(c2ccc(Cl)cc2Cl)N1Cc1ccccc1 (centres undefined),-12%,-10,-3%,i,-11%
CCOC(=O)c1sc2ccccc2c1S(=O)(=O)Nc1ccc(N(C)C)cc1,·,-15,8%,·,·
CCn1c(=O)c(-c2cc(=O)[nH][nH]2)c(O)c2ccccc21,-11%,7,2%,i,3%
COc1ccc(-c2csc(NC(=O)CN3C(=O)CCC3=O)n2)cc1,-3%,-4,1%,i,6%
CC(C)c1nnc(NC(=O)c2nc(S(=O)(=O)Cc3ccc(F)cc3)ncc2Cl)s1,28µM*,?,-3%,i,-17%[15.4 µM]
O=S(=O)(c1cccc(-c2cn3cccnc3n2)c1)N1CCCCCC1,4%,2,12%,i,?
O=c1cc(-c2c(O)c3ccccc3n(Cc3ccccc3)c2=O)[nH][nH]1,-16%,-84*,1%,i,0%[15.4 µM]
CC1(C)Cc2c(sc3c2c(=N)n(Cc2ccco2)c(=O)n3CC(=O)Nc2cccc(Cl)c2)CO1,-10%[15.4 µM],-13,-1%,-122%*,-10%
C[C@H]1O[C@@H](O[C@H]2CC[C@@]3(C)[C@H](CC[C@@H]4[C@@H]3C[C@@H](O)[C@]3(C)[C@@H](C5=CC(=O)OC5)CC[C@]43O)C2)C[C@H](O)[C@@H]1O[C@H]1C[C@H](O)[C@H](O[C@H]2C[C@H](O)[C@H](O[C@@H]3O[C@H](CO)[C@@H](O)[C@H](O)[C@H]3O)[C@@H](C)O2)[C@@H](C)O1,·,-33,·,·,·
Cc1ccc2oc(C(=O)NCC(c3ccc(Cl)cc3)N3CCOCC3)c(C)c2c1 (centres undefined),·,-23,0%,·,·
O=C(CSc1ccc2nnc(-c3cccs3)n2n1)N1CCOCC1,8%,·,·,i,?
